Source: the supplement of paper PMC9694430

What was measured:
Assay in all cases: thermal shift delta Tm vs DMSO control; higher = stronger stabilization (binding)
Settings in all cases: 12.5 µM; protein concentration 2 µM
[1] = test system: LOC_OS02G45750-cb003
Method in brief: (§1)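 Compounds dissolved in DMSO were added to purified rice kinase domain constructs, which had been expressed in E. coli, for differential scanning fluorimetry. Each well held 19.5 μl of 2 μM kinase in 100 mM potassium phosphate pH 7.5, 150 mM NaCl, 10% glycerol and 5 × SYPRO Orange. Fluorescence was followed from 25°C to 95°C at a rate of 0.05°C/s. Shifts in Boltzmann-fitted melting temperature are triplicate means relative to DMSO-only protein.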

[2] = test system: LOC_OS02G54510-cb004
Method in brief: as §1

[3] = test system: LOC_OS03G04050-cb001
Method in brief: as §1

[4] = test system: LOC_OS03G12390-cb001
Method in brief: as §1

[5] = test system: LOC_OS03G27990-cb004
Method in brief: as §1

[6] = test system: LOC_OS03G50450-cb001
Method in brief: as §1

[7] = test system: LOC_OS03G50810-cb003
Method in brief: as §1

[8] = test system: LOC_OS04G35114-cb001
Method in brief: as §1

[9] = test system: T1, LOC_OS04G38480-cb003
T1 sequence (whole entry): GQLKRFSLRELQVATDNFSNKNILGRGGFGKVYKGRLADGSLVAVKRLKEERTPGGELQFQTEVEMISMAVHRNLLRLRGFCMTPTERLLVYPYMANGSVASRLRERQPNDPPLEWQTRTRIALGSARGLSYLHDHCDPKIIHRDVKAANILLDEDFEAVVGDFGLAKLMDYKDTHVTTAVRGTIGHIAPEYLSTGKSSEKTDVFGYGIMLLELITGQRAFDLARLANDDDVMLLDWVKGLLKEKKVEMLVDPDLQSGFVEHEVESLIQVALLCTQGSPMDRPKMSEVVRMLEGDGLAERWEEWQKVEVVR
Method in brief: as §1

[10] = test system: T2, LOC_OS04G41100-cb001
T2 sequence (whole entry): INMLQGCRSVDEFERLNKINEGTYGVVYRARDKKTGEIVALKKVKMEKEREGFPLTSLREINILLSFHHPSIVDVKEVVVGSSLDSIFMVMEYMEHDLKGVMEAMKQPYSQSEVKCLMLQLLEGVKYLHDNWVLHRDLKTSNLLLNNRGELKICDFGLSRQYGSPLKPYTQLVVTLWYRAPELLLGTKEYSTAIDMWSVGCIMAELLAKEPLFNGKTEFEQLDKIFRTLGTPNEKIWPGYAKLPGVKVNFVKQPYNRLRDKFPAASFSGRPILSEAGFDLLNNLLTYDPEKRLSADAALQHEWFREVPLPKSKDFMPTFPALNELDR
Method in brief: as §1

SMILES | thermal shift delta Tm [1] [°C] | thermal shift delta Tm [2] [°C] | thermal shift delta Tm [3] [°C] | thermal shift delta Tm [4] [°C] | thermal shift delta Tm [5] [°C] | thermal shift delta Tm [6] [°C] | thermal shift delta Tm [7] [°C] | thermal shift delta Tm [8] [°C] | thermal shift delta Tm [9] [°C] | thermal shift delta Tm [10] [°C]
CC(C)c1ccc2oc3nc(N)c(C(=O)O)cc3c(=O)c2c1 [Amlexanox] | 4.41 | 0.56 | 0.67 | 0.45 | 1.73 | 1.46 | 0.21 | 2.71 | 1.28 | 0.49
c1ccc(-c2[nH]ncc2-c2ccnc3ccccc23)nc1 | 0.48 | 0.4 | 0.67 | 0.41 | 0.25 | 0.76 | 0.28 | 0.25 | 2.34 | 0.99
CC(C)(C#N)c1ccc(N2C(=O)OCc3cnc4ccc(-c5cnc6ccccc6c5)cc4c32)cc1 | 0.62 | 0.01 | 0.55 | 0.2 | 0.32 | 0.21 | 0.32 | 1.01 | 0.8 | 0.2
CN1CCN(c2ccc3nc(-c4c(N)c5c(F)cccc5[nH]c4=O)[nH]c3c2)CC1 [Dovitinib (TKI-258, CHIR-258)] | 13 | 0.96 | 0.58 | 2.88 | 4.19 | 2.43 | 4.84 | 7.2 | 1.57 | 0.95
CC(=O)O/N=C1/C(c2c(O)[nH]c3cc(Br)ccc23)=Nc2ccccc21 [BIO-acetoxime] | 9.18 | 2.31 | 1.28 | -0.22 | 0.36 | -0.71 | 5.4 | 5.86 | -0.03 | 0.88
Cc1c(C(=O)Nc2ccc(Oc3ccnc4[nH]cc(-c5ccccc5)c34)c(F)c2)c(=O)n(-c2ccc(F)cc2)n1C | 1.92 | -0.32 | 0.37 | 1.39 | 0.47 | 0.52 | 1.79 | 5.04 | 3.56 | 1.06
COc1cccc(-c2cc(=O)c3ccccc3o2)c1N | -0.15 | 0.15 | 0.23 | 0.21 | 0.01 | 0.16 | 0.04 | 0.26 | -0.06 | 0.2
Cc1cc(C)c(/C=C2\C(=O)Nc3ccccc32)[nH]1 [Semaxanib (SU5416)] | 0 | 0.58 | 0.69 | 4.53 | 1.72 | 2.32 | 2.91 | 6.57 | 2.87 | 0.32
CCNC(=O)Nc1ccc(-c2nc(N3CCOC[C@@H]3C)c3c(n2)C(C)(C)S(=O)(=O)C3)cc1 | 0.42 | 0.08 | 0.36 | 0.06 | 0.16 | 0.41 | 0.16 | 0.29 | 1.39 | 0.2
Cc1ccc(-n2nc(C(C)(C)C)cc2NC(=O)NCc2cc(F)ccc2Oc2ccc3c(cnn3CCO)c2)cc1 [Pexmetinib (ARRY-614)] | 0.81 | 2.56 | 0.65 | 1.05 | 0.31 | 0.02 | 0.36 | 0.41 | 1.51 | 1.43
CCCNC(=O)Nc1ccc(Oc2ncnc3cc(OC)c(OC)cc23)cc1Cl | -0.23 | -0.21 | -0.21 | 0.74 | -0.33 | -0.08 | 0.49 | 0.48 | -0.17 | -0.34
CCC[C@H](NC(=O)/C(C#N)=C/c1cccc(Br)n1)c1ccccc1 [Degrasyn (WP1130)] | -2.36 | -1.29 | 0.2 | -5.26 | -3.68 | -0.35 | -2.71 | -2.87 | 1.05 | -0.61
Cc1c(C(=O)N2CCOc3ccc(-c4ccc(N)nc4)cc3C2)ccc(S(C)(=O)=O)c1F | 0.79 | 0.21 | 0.5 | 0.38 | 0.27 | 0.12 | 0.24 | 0.73 | 0.22 | 0.43
CN1CC[C@H](c2c(O)cc(O)c3c(=O)cc(-c4ccccc4Cl)oc23)[C@H](O)C1 [Flavopiridol (Alvocidib)] | 1.64 | 0.69 | 0.2 | 1.66 | 1.06 | 0.4 | 0.4 | 2.64 | 0.88 | 0.66
C[C@H](CN(C)C)Oc1nc(Nc2cc3cccc(Cl)c3cn2)cnc1C#N | 2.56 | 0.35 | 0.34 | 1.56 | 0.61 | 0.13 | 1.33 | 1.48 | 1.13 | 0.28
CC(C)c1cnn2c(NCc3ccccc3-n3cccn3)nc(OC3CCCNC3)nc12 (stereo not given) | 0.32 | -0.14 | 0.32 | 0.22 | 0.11 | 0.09 | 0.5 | 0.48 | 1.13 | 0.57
C[C@@H](Oc1cc(-n2cnc3ccc(CN4CCN(C)CC4)cc32)sc1C(N)=O)c1ccccc1C(F)(F)F | 0.36 | -0.15 | 0.2 | -0.35 | -0.09 | -0.03 | 0.55 | 2.11 | 0.27 | 0.39
Cc1cc(F)c(Nc2ncnc3cc(OCc4ccccc4)ccc23)cc1O | 0.78 | 0.36 | 0.9 | 0.2 | 0.83 | 1.28 | 0.71 | 1.12 | 1.35 | -0.11
CC(C)S(=O)(=O)c1ccc2nccc(Nc3ccc4scnc4c3)c2c1 | 1.88 | 0.89 | 0.51 | 0.9 | 0.22 | 0.37 | 0.61 | 2.38 | 2.44 | 0.32
CNC(=O)Nc1ccc(-c2nc(N3CC4CCC(C3)O4)c3cnn(C4CCC5(CC4)OCCO5)c3n2)cc1 | 0.68 | 0.19 | 0.28 | 0.26 | 0.16 | 0.34 | -0.43 | 0.16 | 1.69 | 0.57
